From PubChem BioAssay
A selection: hits, their analogues and other compounds. The true share with any hit is near 4%.
Mdm2 MdmX PPI – disrupts the human Mdm2-MdmX interaction; O15151+Q00987; SaOS-2 split-luciferase Mdm2/MdmX complementation, luminescence; inhibition, % at 8 µM; 330,000 compounds, 3% hits;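 active = inhibition of at least 50% at 8 µM in the primary screen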
Target sequence (O15151 whole entry, looked up): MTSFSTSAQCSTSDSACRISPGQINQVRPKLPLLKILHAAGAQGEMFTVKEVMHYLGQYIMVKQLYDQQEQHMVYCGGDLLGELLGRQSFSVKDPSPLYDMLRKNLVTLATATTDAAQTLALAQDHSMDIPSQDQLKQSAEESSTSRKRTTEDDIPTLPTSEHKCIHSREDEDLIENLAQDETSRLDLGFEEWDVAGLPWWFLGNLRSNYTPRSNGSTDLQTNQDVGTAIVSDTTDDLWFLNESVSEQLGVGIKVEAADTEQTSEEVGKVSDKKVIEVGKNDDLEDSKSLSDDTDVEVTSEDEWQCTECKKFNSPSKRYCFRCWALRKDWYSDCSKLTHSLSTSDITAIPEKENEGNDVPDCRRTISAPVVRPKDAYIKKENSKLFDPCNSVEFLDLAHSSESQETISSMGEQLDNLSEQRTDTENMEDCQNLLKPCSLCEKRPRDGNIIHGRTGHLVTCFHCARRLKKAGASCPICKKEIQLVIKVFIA
Target sequence (Q00987 whole entry, looked up): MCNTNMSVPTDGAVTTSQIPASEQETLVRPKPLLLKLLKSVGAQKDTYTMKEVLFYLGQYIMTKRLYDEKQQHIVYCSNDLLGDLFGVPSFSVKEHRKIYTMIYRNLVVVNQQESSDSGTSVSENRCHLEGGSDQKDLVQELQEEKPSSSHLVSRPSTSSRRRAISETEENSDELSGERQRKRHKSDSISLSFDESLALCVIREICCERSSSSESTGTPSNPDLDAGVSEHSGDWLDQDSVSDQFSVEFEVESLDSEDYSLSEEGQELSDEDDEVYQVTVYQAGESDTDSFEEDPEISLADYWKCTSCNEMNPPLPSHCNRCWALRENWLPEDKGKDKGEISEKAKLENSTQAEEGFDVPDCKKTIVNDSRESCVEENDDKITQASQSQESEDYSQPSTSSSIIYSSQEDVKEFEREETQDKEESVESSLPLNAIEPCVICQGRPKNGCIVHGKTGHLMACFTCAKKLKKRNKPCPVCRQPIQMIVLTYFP
697 NFkB inh – inhibitors of the PMA/ionomycin-induced NF-kB reporter in 697 B cells; 697 B-cell NF-kB luciferase reporter, 16 h; inhibition, % at 4 µM; 330,000 compounds, 0.33% hits; AID 435022; in the data active = inhibition above about 35%
Beta apoptosis – beta cell apoptosis inhibition; INS-1E cytokine-induced death, ATP luminescence, 48 h; percent of positive-control rescue, neutral wells zero; protection from apoptosis, % (concentration not given with the values); 300,000 compounds, 0.8% hits; AID 435005;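 active = Every replicate reaches about 75%, or at least half do and their mean reaches it too, limit read from the data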;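 also: higher means more ATP so stronger rescue from cytokine killing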
Gli-Sufu block – Gli-Sufu pathway antagonism. Sufu-KO-LIGHT fibroblasts, Gli luciferase reporter luminescence. inhibition, % at 5 µM. 340,000 compounds, 0.74% hits. AID 588413;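 active = inhibition above about 55%, limit read from the data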
Jurkat NFkB inh – lowers PMA/ionomycin-induced NF-kB signal in Jurkat cells; PMA/ionomycin-induced NF-kB luciferase reporter, luminescence; inhibition, % at 4 µM; 330,000 compounds, 0.53% hits; AID 435003; in the data active = inhibition above about 50%
Jurkat NFkB conf – inhibitors of the PMA/ionomycin-induced NF-kB reporter in Jurkat cells, retest; shares compounds with Jurkat NFkB inh; Jurkat NF-kB luciferase, 16 h; inhibition, % at 4 µM; 2,700 compounds, 27% hits; AID 435020;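 active = inhibition reaching about 45% at 4 µM in either replicate, limit read from the data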
697 NFkB conf – inhibitors of the PMA/ionomycin-induced NF-kB reporter in 697 B cells, retest; shares compounds with 697 NFkB inh; inhibition, % at 4 µM; 2,000 compounds, 35% hits; 697 B-cell NF-kB luciferase, 16 h; in the data active = inhibition mostly above about 28%, no sharp cut-off; inactive = mostly below about 22%
Mdm2-MdmX conf – human Mdm2/MdmX binding inhibition, confirmed; AID 489028; shares compounds with Mdm2 MdmX PPI; 10,000 compounds, 55% hits; inhibition, % at 8 µM; luminescent assay; in the data active = inhibition above about 40%
FLuc counter – counter-screen for Mdm2/MdmX inhibitors: full-length luciferase | shares compounds with Mdm2 MdmX PPI | SaOS-2 full-length luciferase counterscreen, luminescence | inhibition, % at 8 µM | 6,200 compounds, 77% hits;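 active = mean inhibition at 8 µM reaching about 37%, which flags the compound as non-specific, limit read from the data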;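 also: p53-null SaOS-2 cells with luciferase driven by a doxycycline-inducible promoter; compound on cells about two nights before reading with doxycycline added after day one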
Of the large screens only hits and unclear results are named; the others gave an inactive call (follow-up assays come after a bar, where shown).

Nc1ncc(-c2nnnn2-c2ccc(Cl)cc2)c(-c2ccc(Cl)cc2)n1	Mdm2 MdmX PPI 57.0, Jurkat NFkB inh 56.2 | Jurkat NFkB conf inactive | Mdm2-MdmX conf 68.0 | FLuc counter 45.7
COc1ccc(/C=N/NC(=O)c2ccn[nH]2)cc1COc1ccc([N+](=O)[O-])c(C)c1	none (no result: Beta apoptosis)
NS(=O)(=O)c1ccc(Sc2nc3ccccc3s2)c([N+](=O)[O-])c1	Mdm2 MdmX PPI 78.9, Jurkat NFkB inh 97.6 | Jurkat NFkB conf 89.0 | Mdm2-MdmX conf 81.8 | FLuc counter 55.9
Cc1ccc2nc(/C(C#N)=C\c3ccc([N+](=O)[O-])o3)[nH]c2c1	Mdm2 MdmX PPI 96.9, Beta apoptosis 101.9, Jurkat NFkB inh 58.6 (no result: Gli-Sufu block) | Jurkat NFkB conf inactive | Mdm2-MdmX conf 75.0 | FLuc counter inactive
CCn1c(CNC(=O)c2ccccc2F)nnc1SCC(=O)NC1CCCCC1C (configuration not stated)	none
CCOc1cc(S(=O)(=O)NCc2ccc(OC)cc2)c(OCC)cc1-n1cnnn1	Mdm2 MdmX PPI 50.8, Jurkat NFkB inh 56.8 | Jurkat NFkB conf inactive | Mdm2-MdmX conf 45.5 | FLuc counter 85.7
Cc1ccccc1NCc1ccccc1O	none
CCOC(=O)c1[nH]c(C)c(C(=O)c2cc(F)ccc2F)c1C	Mdm2 MdmX PPI 58.7, Jurkat NFkB inh 77.1 | Jurkat NFkB conf inactive | Mdm2-MdmX conf 55.9 | FLuc counter 76.5
CCOC(=O)C1CCCN(c2ncnc3c2cnn3-c2cccc(C)c2)C1 (configuration not stated)	none
Cc1cc(C(=O)CN2C(=O)c3ccccc3S2(=O)=O)c(C)n1-c1ccccc1	Mdm2 MdmX PPI 56.9, Jurkat NFkB inh 65.9 | Jurkat NFkB conf inactive | Mdm2-MdmX conf inactive
C#CC(=O)N(c1ccc(OC)c(OC)c1)C(C(=O)NC1CCCC1)c1cccs1 (configuration not stated)	Mdm2 MdmX PPI 99.4, 697 NFkB inh 100.6, Gli-Sufu block 70.1, Jurkat NFkB inh 100.0 | Jurkat NFkB conf 85.2 | 697 NFkB conf 101.8 | Mdm2-MdmX conf 100.1 | FLuc counter 52.7
CCn1c(C)cc(C(=O)CN2C(=O)c3ccccc3S2(=O)=O)c1C	Mdm2 MdmX PPI 88.2, Gli-Sufu block 63.8, Jurkat NFkB inh 69.4 | Jurkat NFkB conf inactive | Mdm2-MdmX conf 81.3 | FLuc counter inactive
COc1cc2c(cc1OC)[C@@H](NC(=O)C(C)C)[C@H](OCc1ccccc1)C2	none (no result: Beta apoptosis, Jurkat NFkB inh)
Cc1csc(NC(=O)c2oc3ccccc3c2C)n1	none | Jurkat NFkB conf inactive
O=C(Nc1nc2cc3c(cc2s1)OCO3)C1CCCCC1	none | Jurkat NFkB conf inactive
CCOc1ccc(-c2ccc(SCC)nn2)cc1	none | Jurkat NFkB conf inactive
Fc1ccccc1/C=N/Nc1nc(-c2ccccn2)nc2ccccc12	Mdm2 MdmX PPI 82.0, Beta apoptosis 104.9, Jurkat NFkB inh 61.0 (no result: Gli-Sufu block) | Jurkat NFkB conf inactive | Mdm2-MdmX conf 78.0 | FLuc counter 57.2
CCCC1(c2ccccc2)NC(=O)N(CC(=O)Nc2cc(S(=O)(=O)N3CCOCC3)ccc2Cl)C1=O (configuration not stated)	none
Cc1ccc2nc(SCC(=O)Nc3cc(C(F)(F)F)ccc3N3CCOCC3)[nH]c2c1	Mdm2 MdmX PPI 84.1, Jurkat NFkB inh 52.0 | Jurkat NFkB conf 56.1 | Mdm2-MdmX conf 64.7 | FLuc counter 91.5
Cc1ccc(-c2cc(-c3ccc(C)cc3O)[nH]n2)cc1	none | Jurkat NFkB conf inactive | 697 NFkB conf inactive
c1ccc(Nc2nc(-c3ccccc3)ns2)cc1	none | Jurkat NFkB conf inactive
Fc1ccc(CN2C3=NCCN3c3ccccc32)cc1	none
O=C(CCCc1nc2ccccc2s1)Nc1nccs1	none (no result: Beta apoptosis)
COc1ccc(CC(=O)Nc2cc(C)c3c(=O)oc4ccccc4c3n2)cc1	none
CCC1CCCCN1CCCNC(=O)C1CCN(Cc2nc(-c3ccc(Cl)cc3)oc2C)CC1 (configuration not stated)	Mdm2 MdmX PPI 98.3, Jurkat NFkB inh 55.6 | Jurkat NFkB conf inactive | Mdm2-MdmX conf 96.5 | FLuc counter 60.5
